Assay results: US20180258417, “RAPID CHARACTERIZATION OF CAS ENDONUCLEASE SYSTEMS, PAM SEQUENCES AND GUIDE RNA ELEMENTS” (PIONEER HI-BRED INTERNATIONAL, INC., published 2018)

T1: Blat Cas9 (Brevibacillus laterosporus SSP360D4)
T1 chain: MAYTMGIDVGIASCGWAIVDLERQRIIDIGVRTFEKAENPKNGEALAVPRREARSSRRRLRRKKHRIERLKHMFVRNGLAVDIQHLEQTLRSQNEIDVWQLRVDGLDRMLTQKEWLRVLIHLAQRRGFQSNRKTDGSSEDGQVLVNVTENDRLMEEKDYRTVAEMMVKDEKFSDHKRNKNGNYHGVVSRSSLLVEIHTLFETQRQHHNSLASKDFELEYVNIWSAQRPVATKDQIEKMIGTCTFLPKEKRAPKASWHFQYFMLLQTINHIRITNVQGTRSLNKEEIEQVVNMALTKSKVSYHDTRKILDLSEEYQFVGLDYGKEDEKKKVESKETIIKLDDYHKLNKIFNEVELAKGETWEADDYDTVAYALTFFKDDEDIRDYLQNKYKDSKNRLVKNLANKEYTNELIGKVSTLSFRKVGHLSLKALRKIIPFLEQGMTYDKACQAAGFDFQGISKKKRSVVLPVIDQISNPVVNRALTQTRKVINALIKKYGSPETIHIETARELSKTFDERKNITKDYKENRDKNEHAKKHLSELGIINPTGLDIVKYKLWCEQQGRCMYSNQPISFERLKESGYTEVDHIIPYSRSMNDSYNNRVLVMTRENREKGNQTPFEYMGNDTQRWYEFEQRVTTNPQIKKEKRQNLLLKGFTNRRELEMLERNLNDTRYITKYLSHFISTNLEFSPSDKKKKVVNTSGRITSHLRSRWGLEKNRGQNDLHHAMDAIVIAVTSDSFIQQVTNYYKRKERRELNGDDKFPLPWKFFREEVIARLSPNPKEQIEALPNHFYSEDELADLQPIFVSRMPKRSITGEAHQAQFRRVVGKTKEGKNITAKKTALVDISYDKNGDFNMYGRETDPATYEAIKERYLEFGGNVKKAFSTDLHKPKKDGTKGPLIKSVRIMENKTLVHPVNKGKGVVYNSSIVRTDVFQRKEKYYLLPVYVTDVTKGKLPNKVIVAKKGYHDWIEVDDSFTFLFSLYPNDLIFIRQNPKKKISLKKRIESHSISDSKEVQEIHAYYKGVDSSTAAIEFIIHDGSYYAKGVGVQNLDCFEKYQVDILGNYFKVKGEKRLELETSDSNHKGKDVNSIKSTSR

B1: Blat sgRNA direct ; T1 + GTCCCGCA PAM (ssRNA ; dsDNA)
RNA: GGGCGCUAAAGAGGAAGAGGACAGCUAUAGUUCCUUACUGAAAGGUAAGUUGCUAUAGUAAGGGCAACAGACCCGAGGCGUUGGGGAUCGCCUAGCCCGUUUUUACGGGCUCUCCCCAUAUUCAAAAUAAUGACAGACGAGCACCUUGGAGCAUUUAUUUCCGAGGUGCUUUUUUUU
DNA 1: CGCTAAAGAGGAAGAGGACAGTCCCGCA
DNA 2: TGCGGGACTGTCCTCTTCCTCTTTAGCG
modifications: [NONE]
B2: Blat sgRNA direct ; T1 + GTCCCGAC PAM (ssRNA ; dsDNA)
RNA: B1 RNA
DNA 1: CGCTAAAGAGGAAGAGGACAGTCCCGAC
DNA 2: GTCGGGACTGTCCTCTTCCTCTTTAGCG

Experiments:
[1] = target: T1, Blat Cas9; assay: cleavage_in_vitro; PAM position 7 A to C; 10 mM MgCl2, 15 C; conditions: tags: C-terminal His (pBAD24-CHis)
Excerpt: (§1) To validate the PAM specificity for Blat Cas9, plasmids were engineered to contain mutations ([…] (reference), […], […], […], […], […] with mutations shown in bold and underlined, FIG. 39) in the most conserved residues of the PAM immediately downstream of a 20 base pair region matching the variable targeting domain T1 (SEQ ID NO: 141). In vitro cleavage reactions with the various PAM sequences were initiated by mixing supercoiled plasmid DNA with pre-assembled Blat Cas9-sgRNA complex (1:1 v/v ratio) at 15° C. The final reaction mixture contained 3 nM plasmid, 50 nM Cas9, 10 mMTris-HCl (pH 7.5 at 37° C.), 100 mM NaCl, 1 mM DTT and 10 mM MgCl2 in a 100 μI reaction volume. Aliquots were removed at timed intervals and quenched with phenol/chloroform. The aqueous phase was mixed with 3× loading dye solution (0.01% (w/v) bromophenol blue and 75 mM EDTA in 50% (v/v) glycerol) and reaction products analyzed by agarose gel electrophoresis. The amount of supercoiled (SC) form was evaluated by densitometric analysis of ethidium bromide stained gels using the software ImageJ. Values of reaction rate constants were obtained as described by Szczelkun, et al., (2014) Proc. Natl. Acad. Sci. USA 111:9798-9803). Replacement of the C nucleotide at the 5th position abolished plasmid DNA cleavage confirming its key role in Blat Cas9 PAM recognition (FIG. 39).

[2] = target: T1, Blat Cas9; assay: cleavage_in_vitro; PAM position 8 A to C; 10 mM MgCl2, 15 C; conditions: tags: C-terminal His (pBAD24-CHis)
Excerpt: as §1

Binder | cleavage rate decrease vs reference PAM [1] | binding signal [2]
B1 | 43 fold decrease in rate | 
B2 |  | 12 fold decrease in rate
